# Test results as given in PubChem BioAssay (NCATS).
# Results filed as inconclusive are left out. Entries that show only a call come without a potency. Values without a mark were called inactive. Calls of active or inactive are those of the source. Calls come from the whole dose curve; as a rule, active = well fitted curve in the direction sought with a large enough effect; inconclusive = small, poorly fitted or top-dose-only effect, or another doubt; inactive = no such curve, though single readings can be large; an effect the other way counts as inactive or inconclusive.
# What was measured:
# [1] = biological target: Cellular tumor antigen p53 (Homo sapiens) (UniProt P04637); test: Primary qHTS for small molecule compounds that upregulate eGFP-tagged delta133p53alpha (in N-terminal) cells. (AID 2060322); settings: NCI-H358 eGFP-delta133p53alpha fluorescence, 24 h; activation: stronger effect = higher value; note: nearly all actives have a fitted effect of over 75% in size; note: potency is the fitted concentration of half-maximal effect;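 for activation: cells pre-induced with doxycycline then dosed without doxycycline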
# Sequence of Cellular tumor antigen p53 (Homo sapiens) (P04637 whole entry, looked up): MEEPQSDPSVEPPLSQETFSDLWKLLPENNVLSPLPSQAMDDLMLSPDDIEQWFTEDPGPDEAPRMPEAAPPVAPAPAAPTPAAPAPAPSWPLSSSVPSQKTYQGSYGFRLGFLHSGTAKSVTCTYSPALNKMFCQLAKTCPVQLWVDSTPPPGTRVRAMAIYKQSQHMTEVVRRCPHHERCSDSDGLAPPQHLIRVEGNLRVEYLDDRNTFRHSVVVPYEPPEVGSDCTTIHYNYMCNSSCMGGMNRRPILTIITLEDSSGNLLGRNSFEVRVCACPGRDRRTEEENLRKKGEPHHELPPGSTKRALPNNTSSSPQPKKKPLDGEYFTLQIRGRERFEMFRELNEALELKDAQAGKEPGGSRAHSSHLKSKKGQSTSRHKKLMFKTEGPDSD
# Method in brief: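 NCI-H358 cells pre-induced 24 h with 10 ng/ml doxycycline for eGFP-delta133p53alpha, plated dox-free and exposed 24 h at 37C to titrated compounds. Fixed, Hoechst-stained; gated GFP peak intensity by laser scanning cytometry, normalized to DMSO (0%) and 57.5 uM 5-azacytidine (100%).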
# [2] = biological target: Aldehyde dehydrogenase, mitochondrial (Homo sapiens) (UniProt P05091); test: qHTS for Inhibitors of the Aldehyde Dehydrogenase Family (ALDH2) Primary screen (AID 2061308); settings: ALDH2 enzyme inhibition qHTS, 1536-well; series mostly up to 56 µM; note: nearly all actives have a fitted effect of over 55% in size
# [3] = biological target: Retinaldehyde dehydrogenase 3 (Homo sapiens) (UniProt P47895); test: qHTS for Inhibitors of the Aldehyde Dehydrogenase Family (ALDH1A3) Primary screen (AID 2061315); settings: ALDH inhibition qHTS; series mostly up to 56 µM
SMILES,activation [1],Potency [2],Potency [3],Potency [1]
COc1cc(COC2OC(CO)C(O)C(O)C2O)cc(OC)c1O (stereo unspecified),-6.87%,inactive,inactive,–
C=C1CCC2(OC1)OC1CC3C4CC=C5CC(O)CC(O[C@@H]6OC[C@H](OC(=O)C(O)C(C)CC)[C@H](O)[C@H]6O[C@@H]6O[C@@H](C)[C@H](O)[C@@H](O)[C@H]6O)C5(C)C4CCC3(C)C1C2C (stereo partly specified),11.6%,inactive,inactive,–
CC(C)c1ccc(CO)cc1O[C@@H]1O[C@H](CO)[C@@H](O)[C@H](O)[C@H]1O,-11.5%,inactive,inactive,–
C/C=C/C=C/C(=O)N1CC[C@]23c4ccccc4N[C@H]4N(C)c5cccc6c5[C@@]42CCN([C@H]6C2OC2(C)C)[C@H]13 (stereo partly specified),15.3%,inactive,inactive,–
C=C(CC/C=C(\C)C(=O)O)C1(O)CC=C(C)CC1 (stereo unspecified),-21.4%,inactive,inactive,–
C=C1CCC2C(C)(C(=O)OC)CCCC2(C)C1CCC(C)CC(=O)O (stereo unspecified),-13%,inactive,inactive,–
C=C(C(=O)O)C1CCC2(C)CCC(O)C(C)(O)C2C1 (stereo unspecified),8.04%,inactive,inactive,–
CC1(C)OC[C@H](NC(=O)Nc2ccc(Br)cc2Br)[C@H](c2ccccc2)O1,–,inactive,inactive,19 µM (active)
OC[C@H]1O[C@@H](Oc2ccccc2)[C@H](O)[C@@H](O)[C@@H]1O,-0.893%,inactive,inactive,–
O=C1NC(Cc2c[nH]c3ccccc23)C(=O)NC1Cc1c[nH]c2ccccc12 (stereo unspecified),14.5%,inactive,inactive,–
C/C1=C\[C@@H](C)C[C@@H](C)[C@@H](Cc2cnco2)OC(=O)/C(C)=C/[C@@H](C)C[C@@H](C)[C@@H](Cc2cnco2)OC1=O,0%,inactive,inactive,–
C[C@]12CCC[C@](C)(C(=O)O)C1CCC13CC(CO)C(CCC12)C3 (stereo partly specified),-19.1%,inactive,inactive,–
